Results on 27 compounds are retold here after PubChem BioAssay (EPA / NIEHS).

SMILES strings stand for the structures. The source made the active and inactive calls. The calls were made as follows: active = hit-call score of the fitted dose curve at least 0.9, where 1 is the maximum; inactive = score below 0.9.

Read-out in one test: C-C motif chemokine 2 (Homo sapiens) (UniProt P13500)
As to the kind of experiment: BSK_KF3CT_MCP1: BioMAP Diversity Plus: KF3CT Assay for Monocyte Chemoattractant Protein 1 (MCP1/CCL2) Biomarker Activity (AID 2283073). Particulars: primary human keratinocytes with fibroblasts; actives raise or lower the signal. Summed up: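 ELISA readout of MCP-1 after 24 h chemical dosing of a human skin primary co-culture of keratinocytes and foreskin fibroblasts. Activity was fitted in both directions against DMSO.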
Regarding `O=C(O)COc1nc(Cl)c(Cl)cc1Cl`, the result was inactive.
With `N#Cc1nn(-c2c(Cl)cc(C(F)(F)F)cc2Cl)c(N)c1S(=O)C(F)(F)F` (centres undefined), the outcome was inactive.
For the compound `CC(C)Oc1cc(-n2nc(C(C)(C)C)oc2=O)c(Cl)cc1Cl`, the result was inactive.
Still for that read-out and setting: next, `CCOP(=S)(OCC)SCn1c(=O)oc2cc(Cl)ccc21`: “inactive”; `CCCC1COC(Cn2cncn2)(c2ccc(Cl)cc2Cl)O1` (centres undefined): “inactive”; `COC(=O)C=C(C)OP(=O)(OC)OC`: “inactive”.
Still for that read-out and setting: next, `CCNc1nc(Cl)nc(NCC)n1`: “inactive”; `COc1ccc(C(c2ccc(OC)cc2)C(Cl)(Cl)Cl)cc1`: “inactive”.
As for `CCOC(=O)C(Cl)Cc1cc(-n2nc(C)n(C(F)F)c2=O)c(F)cc1Cl` (centres undefined), the outcome was inactive.
As for `CCc1nn(C)c(C(=O)NCc2ccc(C(C)(C)C)cc2)c1Cl`, the concentration at half-maximal activity (AC50) was 27.1 µM (active).
For the compound `N#CC(CCc1ccc(Cl)cc1)(Cn1cncn1)c1ccccc1` (centres undefined), the result was inactive.
Take `CN(C)C(=S)SSC(=S)N(C)C`: the AC50 was 5.09 µM (active).
Consider `CNC(=S)S`, for which the outcome was inactive.
In the case of `CON(C)C(=O)Nc1ccc(Cl)c(Cl)c1`, the result was inactive.
On to `Cc1ccc(-c2c(Cl)nc(C#N)n2S(=O)(=O)N(C)C)cc1`, for which the result was inactive.
For the compound `COc1nc(NC(C)C)nc(NC(C)C)n1`, the result was inactive.
Take `CC(C)(C)c1ccc(CSc2cnn(C(C)(C)C)c(=O)c2Cl)cc1`: the half-maximal activity concentration (AC50) is 20 µM (active).
As for `COC(=O)N(OC)c1ccccc1COc1ccn(-c2ccc(Cl)cc2)n1`, the concentration at half-maximal activity (AC50) was 2.56 µM (active).
As for `N#Cc1cc(Br)c(O)c(Br)c1`, the outcome was inactive.
With `COP(=S)(OC)Oc1nc(Cl)c(Cl)cc1Cl`, the outcome was inactive.
Regarding `CCCCNC(=O)n1c(NC(=O)OC)nc2ccccc21`, the outcome was inactive.
On to `CC(Oc1ccc(Cl)cc1Cl)C(=O)O` (centres undefined), for which the outcome was inactive.
As for `O=C(Nc1ccccc1)Nc1ccnc(Cl)c1`, the result was inactive.
With `CC1=C(C(=O)Nc2ccccc2)SCCO1`, the outcome was inactive.
With `CCOc1cc(Oc2ccc(C(F)(F)F)cc2Cl)ccc1[N+](=O)[O-]`, the result was inactive.
Consider `Fc1ccc(Oc2ccnc3cc(Cl)cc(Cl)c23)cc1`, for which the result was inactive.
As for `CCCCC(CC)COC(=O)c1ccccc1C(=O)OCC(CC)CCCC` (centres undefined), the outcome was inactive.

Read-out in the next test: Matrix Metallopeptidase 9 (MMP9), MMP9 (gene 4318)
As to the kind of experiment: BSK_KF3CT_MMP9: BioMAP Diversity Plus: KF3CT Assay for Matrix Metallopeptidase 9 (MMP9) Biomarker Activity (AID 2283074).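 As to AC50: MMP9 protein level quantified by ELISA in the co-culture.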 Particulars: primary human keratinocytes with fibroblasts; actives raise or lower the signal. An outline of the steps:
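Human keratinocyte and foreskin fibroblast co-culture exposed to chemicals for 24 h; MMP9 biomarker measured by ELISA, bidirectional fitting relative to DMSO; cytotoxicity tracked by SRB total protein staining in parallel cultures.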
Consider `O=C(O)COc1nc(Cl)c(Cl)cc1Cl`, for which the result was inactive.
On the same count and under the same terms, next, `N#Cc1nn(-c2c(Cl)cc(C(F)(F)F)cc2Cl)c(N)c1S(=O)C(F)(F)F` (centres undefined): “inactive”.
Turning to `CC(C)Oc1cc(-n2nc(C(C)(C)C)oc2=O)c(Cl)cc1Cl`, the concentration at half-maximal activity (AC50) was 28.8 µM (active).
Take `CCOP(=S)(OCC)SCn1c(=O)oc2cc(Cl)ccc21`: the result was inactive.
Take `CCCC1COC(Cn2cncn2)(c2ccc(Cl)cc2Cl)O1` (centres undefined): the outcome was inactive.
Same read-out and setting: next, `COC(=O)C=C(C)OP(=O)(OC)OC`: “inactive”.
For `CCNc1nc(Cl)nc(NCC)n1`, the outcome was inactive.
Regarding `COc1ccc(C(c2ccc(OC)cc2)C(Cl)(Cl)Cl)cc1`, the AC50 is 12.7 µM (active).
With `CCOC(=O)C(Cl)Cc1cc(-n2nc(C)n(C(F)F)c2=O)c(F)cc1Cl` (centres undefined), the result was inactive.
Take `CCc1nn(C)c(C(=O)NCc2ccc(C(C)(C)C)cc2)c1Cl`: the AC50 is 30.6 µM (active).
For the compound `N#CC(CCc1ccc(Cl)cc1)(Cn1cncn1)c1ccccc1` (centres undefined), the result was inactive.
With `CN(C)C(=S)SSC(=S)N(C)C`, the AC50 is 7.1 µM (active).
For `CNC(=S)S`, the result was inactive.
Turning to `CON(C)C(=O)Nc1ccc(Cl)c(Cl)c1`, the result was inactive.
`Cc1ccc(-c2c(Cl)nc(C#N)n2S(=O)(=O)N(C)C)cc1`: the AC50 was 6.7 µM (active).
In the case of `COc1nc(NC(C)C)nc(NC(C)C)n1`, the result was inactive.
On to `CC(C)(C)c1ccc(CSc2cnn(C(C)(C)C)c(=O)c2Cl)cc1`, for which the AC50 was 18.6 µM (active).
Same read-out and setting: next, `COC(=O)N(OC)c1ccccc1COc1ccn(-c2ccc(Cl)cc2)n1`: 3.97 µM (active).
With `N#Cc1cc(Br)c(O)c(Br)c1`, the outcome was inactive.
Same read-out and setting: to `COP(=S)(OC)Oc1nc(Cl)c(Cl)cc1Cl` belongs “inactive”; to `CCCCNC(=O)n1c(NC(=O)OC)nc2ccccc21`, “inactive”; to `CC(Oc1ccc(Cl)cc1Cl)C(=O)O` (centres undefined), “inactive”.
For `O=C(Nc1ccccc1)Nc1ccnc(Cl)c1`, the outcome was inactive.
For the compound `CC1=C(C(=O)Nc2ccccc2)SCCO1`, the outcome was inactive.
As for `CCOc1cc(Oc2ccc(C(F)(F)F)cc2Cl)ccc1[N+](=O)[O-]`, the result was inactive.
`Fc1ccc(Oc2ccnc3cc(Cl)cc(Cl)c23)cc1`: the AC50 is 12.9 µM (active).
Regarding `CCCCC(CC)COC(=O)c1ccccc1C(=O)OCC(CC)CCCC` (centres undefined), the outcome was inactive.

A word on the AC50: it is the concentration at which the activity in the assay is half-maximal.
